Only some compounds are listed: those with a hit (about 15% of all), similar ones and a draw of the others.
RORgamma inh: ROR gamma (mouse) transcription inhibition. P51450. Drosophila S2 Gal4-RORgamma UAS-luciferase reporter, 20 h. Potency, µM (doses to about 53.6 µM), without a hit: top-dose activity change, negative = inhibition, hits mostly inhibitors. 5.4% of 310,000 active; note: nearly all actives have a fitted effect of over 60% in size
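Stable Schneider cell line, Gal4 DNA-binding domain fused to ROR gamma, UAS-luciferase. Cmpd 1 hr RT → CuSO4 700 uM final → 20 hr RT → luciferase reagent 10 min → luminescence.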
DT40 TDP1 no CPT: qHTS for Inhibitors of human tyrosyl-DNA phosphodiesterase 1 (TDP1): qHTS in cells in absence of CPT | DT40 Tdp1-/- hTDP1 cells, no CPT, ATP luminescence, 48 h | Potency, µM (highest dose often 46.2 µM), for the others: at the top dose activity change, negative = growth inhibition, hits mostly inhibitors | 15% of 420,000 active | AID 686978, 2013; note: nearly all actives have a fitted effect of over 55% in size
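Readout: luminescence from CellTiter-Glo after 30 min in the dark at RT. Cells: DT40 Tdp1-/- with stable hTDP1, 400/well. Exposure: compounds alone, ≥48 hr, 37 °C.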
VP16 counter: counter-screen for ROR gamma inhibitors: Gal4-VP16 reporter; Drosophila S2 Gal4-VP16 UAS-luciferase, luminescence, 20 h; 3.5% of 310,000 active; Potency, µM (top dose mostly 53.6 µM), for the others: at the top dose activity, negative = inhibition, usual class: inhibitors;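 note: Gal4-VP16 expression switched on by copper sulfate through the metallothionein promoter; nearly all actives have a fitted effect of over 50% in size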
ALOX12 inh: ALOX12 (human) lipoxygenase inhibition; P18054; purified 12hLO, xylenol orange hydroperoxide absorbance; Potency, µM (doses to about 108 µM), for the others: top-dose activity change, negative = inhibition, usual class: inhibitors; 1.1% of 580,000 active
Target sequence (P18054 whole entry, looked up): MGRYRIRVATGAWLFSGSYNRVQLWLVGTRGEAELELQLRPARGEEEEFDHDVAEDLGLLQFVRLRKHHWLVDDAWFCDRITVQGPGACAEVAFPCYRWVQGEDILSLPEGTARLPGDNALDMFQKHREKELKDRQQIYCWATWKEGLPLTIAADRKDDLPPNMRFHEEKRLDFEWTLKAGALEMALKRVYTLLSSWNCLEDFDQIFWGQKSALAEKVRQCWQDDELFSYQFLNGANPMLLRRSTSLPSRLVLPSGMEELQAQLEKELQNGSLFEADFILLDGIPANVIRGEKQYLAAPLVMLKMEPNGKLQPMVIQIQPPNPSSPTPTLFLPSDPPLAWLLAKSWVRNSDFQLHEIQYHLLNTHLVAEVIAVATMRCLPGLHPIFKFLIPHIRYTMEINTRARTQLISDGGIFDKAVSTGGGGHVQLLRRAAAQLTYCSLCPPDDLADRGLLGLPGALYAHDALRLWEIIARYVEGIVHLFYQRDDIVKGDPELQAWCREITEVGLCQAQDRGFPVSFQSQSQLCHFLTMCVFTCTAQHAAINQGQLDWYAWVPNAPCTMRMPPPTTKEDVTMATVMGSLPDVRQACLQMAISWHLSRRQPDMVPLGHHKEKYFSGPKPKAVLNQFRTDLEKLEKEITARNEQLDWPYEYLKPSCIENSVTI
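Hydroperoxide product was detected by ferrous iron/xylenol orange as the 573 to 405 nm absorbance ratio. Arachidonic acid at 40 uM (final) was turned over for 30 min at room temperature by 150 nM human 12hLO, pH 7.0 Hepes buffer, after 15 min compound preincubation.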
TDP1 cell CPT: DT40-hTDP1 cell growth loss with CPT | 12% of 420,000 active | chicken DT40 Tdp1-/-;hTDP1 cells + 20 nM CPT, ATP luminescence, 48 h | Potency, µM (series often up to 46.2 µM), for the others: at the highest dose activity change, negative = growth inhibition, hits mostly inhibitors | AID 686979; note: nearly all actives have a fitted effect of over 55% in size
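Cell growth measured by CellTiter-Glo luminescence after a minimum 48 h, 37 C compound exposure with 20 nM CPT in Tdp1-knockout DT40 cells stably expressing hTDP1, seeded 400/well; qHTS titration format.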
ELG1 repair inh: ELG1-dependent DNA repair inhibition. HEK293T ELG1-luciferase reporter, luminescence, 16 h; DNA damage induced by 5-fluorouridine. Potency, µM (highest dose often 46.1 µM), without a hit: top-dose activity change, negative = inhibition, hits mostly inhibitors. AID 504467. 2.3% of 330,000 active; note: nearly all actives have a fitted effect of over 55% in size
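Overnight (16 hr) co-exposure of 2,000 cells/well to 5-fluorouridine and compound at 37 °C preceded detection. Luciferase was quantified via ONE-Glo luminescence; loss of signal denotes inhibition.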
Numbers without * were called inactive; i = inactive; ? = inconclusive; . = no result given; ! = not active in a repeat; [ ] = dose if it differs, or a comment. Calls come from the whole dose curve; as a rule, active = well fitted curve in the direction sought with a large enough effect; inconclusive = small, poorly fitted or top-dose-only effect, or another doubt; inactive = no such curve, though single readings can be large; an effect the other way counts as inactive or inconclusive. % is set by controls: 0 for no effect and ±100 for the full control effect; potency is the fitted concentration of half-maximal effect.

SMILES	RORgamma inh	DT40 TDP1 no CPT	VP16 counter	ALOX12 inh	TDP1 cell CPT	ELG1 repair inh
O=C(COc1ccc(Cl)cc1)Nc1nnc(C2=COCCO2)o1	12.6µM*	-12.3%	-15.6%	?	1.5%	9.3%
CCCCN(C)c1ncnc2c1cnn2-c1cccc(Cl)c1	.	16.4µM*	.	?	23.1µM*	.
COc1ccc(OC)c(NC(=O)c2ccccc2NS(=O)(=O)c2cccc3cccnc23)c1	2.7%	29.1µM*	-5.3%[0.365 µM]	i	2.9%	14.1%
O=C(/C=C/c1ccc(F)cc1)NC(=S)Nc1ccccc1	7.94µM*	20.6µM*	10µM*	?	?	7.1%
COc1ccc(CN2CCc3c(c(=O)n4ncc(C(=O)N5CCN(c6ccccc6OC)CC5)c4n3C)C2)cc1	.	11.6µM*	.	-6.7%	16.4µM*	.
CC(=O)c1ccc(N2CCN(C(=O)Nc3ccc(F)cc3F)CC2)cc1	4.6%	-22.3%	-10.4%	-5.7%	?	0.1%
Cn1nccc1C(=O)N1CCCN(S(=O)(=O)c2ccccc2)CCC(=O)NCC1	.	.	.	28.5%	.	.
O=C(CN1CCN(Cc2ccc(F)cc2Cl)S1(=O)=O)Nc1ccc(F)cc1	.	14.6µM*	.	-20.3%	11.6µM*	.
Cc1ccccc1C(=O)NC(Nc1ccccc1)C(Cl)(Cl)Cl (stereo not given)	.	.	.	-3.6%	.	.
CC(C)Cn1cnc2c1c(=O)n(CC(=O)NCCc1ccc(F)cc1)c(=O)n2Cc1ccccc1	.	.	.	-25.4%	.	.
Cc1[nH]c2c(C(=O)NC3CCS(=O)(=O)C3)cccc2c1C (stereo not given)	.	.	.	-2.3%	.	.
Cc1ccc(NC(=O)CSc2nc3ccccc3c3nc4ccccc4n23)cc1	-34.1%	0.581µM*	-15.3%	5.2%	0.651µM*	9.7%
CC(C)CCNC(=O)CCCOc1cc(=O)n(C)c2ccccc12	12.6µM*	?	11.4%	0.0%	?	?
C=CCN(c1ccccc1OC)S(=O)(=O)c1cccc(C(=O)OCC(=O)N2CCOCC2)c1	.	?	.	-22.7%	-25.0%	-4.7%
CCOc1ccccc1/C=C(/C#N)C(=O)c1cccc(OC)c1	.	.	.	-46.2%	.	.
c1ccc(-c2csc(NC3CCCCC3)n2)cc1	-19.8%	-15.0%	17.1%	?	5.6%	?
S=c1[nH]nc(CCc2ccccc2)n1-c1ccc(Cl)cc1	1.78µM*	-20.0%	?	31.6µM*	?	3.0%
Cc1ccccc1C(=O)Oc1ccc(Br)cc1C(=S)N1CCCC1	11.2µM*	?	?	0.0%	?	-11.9%
COc1ccccc1NC(=O)c1cc2c(=O)n(C)c3ccccc3c2n1C	-3.9%	14.6µM*	-2.1%	-12.0%	?	?
CCOC(=O)C1=CC[C@@H](c2ccccc2Cl)N(S(=O)(=O)c2ccc(C)cc2)[C@H]1C(=O)OCC	.	20.6µM*	.	3.1%	?	-27.2%
O=C(O)c1ccc2oc(C(=O)c3ccccc3)cc2c1	.	.	.	0.0%	.	.
O=C(Nc1ccc(O)cc1)c1ccccc1OCc1ccccc1	?	?	3.0%	?	?	?
Cc1ccc(C(NC(=O)COc2ccccc2C(N)=O)c2cccs2)cc1 (stereo not given)	.	.	.	-0.3%	.	.
Cc1nn(C)c2c1c(C(F)(F)F)cc(=O)n2CC(=O)N1CCCCC1	.	-26.2%	.	-16.6%	?	.
c1cncc(-c2nc3ccccn3c2Nc2ccc3c(c2)OCCO3)c1	40.7%	11.6µM*	17.2%	4.5%	?	18.2%
SMILES	RORgamma inh	DT40 TDP1 no CPT	VP16 counter	ALOX12 inh	TDP1 cell CPT	ELG1 repair inh
Nc1nc(N)c2cc(S(=O)(=O)c3cccc(C(F)(F)F)c3)ccc2n1	.	0.92µM*	.	-12.7%	3.66µM*	.
COc1ccccc1CNC(=O)C1(c2ccc(NC(=O)C3CC3)cc2)CCCCC1	.	.	.	21.7%	.	.
CC(C)CCNC(=O)Nc1ccc2c(c1)N(C)C(=O)CS2	30.9%	?	20.8%	-7.2%	8.2%	.
COc1cccc(/C=C2\SC(=S)N(CCCC(=O)N3CCCC3)C2=O)c1	2.51µM*	20.6µM*	-16.8%	-39.7%	?	-17.3%
Oc1ccccc1C1C=C(c2ccc3c(c2)OCO3)NC(c2cccc(Cl)c2)N1 (stereo not given)	.	12.6µM*	.	.	?	.
CC1(C(=O)NCc2ccccc2)CN(Cc2ccccc2)Cc2ccc(N3CCOCC3)nc21 (stereo not given)	.	.	.	52.7%	.	.
CCOC(=O)C1(CCOc2ccccc2)CCN(Cc2cccc3c2OCO3)CC1	34.4%	14.6µM*	1.0%	-2.8%	23.1µM*	?
O=C(COC(=O)CSc1ccc2ccccc2c1)Nc1ccccc1C(F)(F)F	.	.	.	-28.7%	.	.
CCOc1cc(/C=N/NC(=O)CN(CCc2ccccc2)S(=O)(=O)c2ccc(NC(C)=O)cc2)ccc1O	?	18.4µM*	1.7%	-2.1%	?	25.9µM*
O=C(NCCCc1ccccc1F)[C@@]12CNC[C@@H]1CN(Cc1ccccc1)C2	.	.	.	15.0%	.	.
Cc1ccccc1COc1ccccc1C(=O)OCc1ccc(-c2ccccc2)cc1	.	.	.	-4.9%	.	.
CN(C1=C(NC(=O)c2ccc(Cl)cc2)C(=O)c2ccccc2C1=O)c1ccccc1	11.2µM*	10.3µM*	11.2µM*	7.8%	5.8µM*	?
COc1cc(OC)c(N(C)S(=O)(=O)c2cccc(C(=O)OCC(=O)c3c[nH]c4ccccc34)c2)cc1Cl	7.8%	23.1µM*	5.3%	-6.9%	?	20.6µM*
Cc1ccccc1C(=O)NC1(C(F)(F)F)N=C(c2ccccc2)N(Cc2ccccc2)C1=O (stereo not given)	.	23.1µM*	.	-25.0%	23.1µM*	.
Clc1ccc(CN2CCN(c3ncc(Cc4ccccc4)cn3)CC2)c(Cl)c1	.	.	.	-3.7%	.	.
COc1ccc(/C=N/N(C(C)=O)c2nc(-c3ccc(C)cc3)cs2)cc1	-14.3%	13µM*	-22.6%	6.0%	-27.0%	3.0%
O=C(Nc1ccccc1N1CCCCC1)c1cccc(OC(F)F)c1	3.0%	?	3.0%	-1.4%	?	3.5%
COC(=O)CCn1c(SC(C)C(=O)c2ccc(Br)cc2)nc2ccccc2c1=O (stereo not given)	.	.	.	-0.7%	.	.
NNC(=O)c1cc2cc3ccccc3nc2s1	12.6µM*	?	-10.7%	13.2%	5.17µM*	22.9%
O=C(O)c1ccc(NC2=C(n3nnc4ccccc43)C(=O)c3ccccc3C2=O)cc1	-21.0%	-8.6%	-3.5%	-18.2%	6.9%	?
O=C(Nc1ccc(S(=O)(=O)N2CCOCC2)cc1)c1cc([N+](=O)[O-])ccc1Cl	16.7%	?	-2.8%	-10.8%	16.4µM*	?
CCc1ccc(N2CC(C(=O)Nc3ccc(C)c(S(=O)(=O)N4CCOCC4)c3)CC2=O)cc1 (stereo not given)	21.0%	?	-10.2%	-3.9%	?	20.6µM*
